Screens from PubChem BioAssay.
CHRM4 PAM: positive allosteric modulators of human muscarinic M4 receptor; activation, % at 3 µM; P08173; actives 0.4% (n = 360,000); CHO-K1 hM4/Gqi5, Fluo-8 calcium fluorescence, ACh EC20; 0% = ACh EC20, 100% = maximal ACh;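 active = activation above its plate's cutoff, the mean activation of sample wells plus 3 SD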
M1 antag: blocks human M1 muscarinic receptor. P11229. CHO-K1 hM1, Fluo-8 calcium fluorescence, ACh EC80 antagonist. inhibition, % at 3 µM. actives 1.3% (n = 360,000). AID 588852;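 active = percent inhibition above its own plate's cutoff, namely the mean of that plate's compound wells plus 3 SD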;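 also: peak over basal fluorescence ratio during 140 s after agonist addition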
Target sequence (P11229 whole entry, looked up): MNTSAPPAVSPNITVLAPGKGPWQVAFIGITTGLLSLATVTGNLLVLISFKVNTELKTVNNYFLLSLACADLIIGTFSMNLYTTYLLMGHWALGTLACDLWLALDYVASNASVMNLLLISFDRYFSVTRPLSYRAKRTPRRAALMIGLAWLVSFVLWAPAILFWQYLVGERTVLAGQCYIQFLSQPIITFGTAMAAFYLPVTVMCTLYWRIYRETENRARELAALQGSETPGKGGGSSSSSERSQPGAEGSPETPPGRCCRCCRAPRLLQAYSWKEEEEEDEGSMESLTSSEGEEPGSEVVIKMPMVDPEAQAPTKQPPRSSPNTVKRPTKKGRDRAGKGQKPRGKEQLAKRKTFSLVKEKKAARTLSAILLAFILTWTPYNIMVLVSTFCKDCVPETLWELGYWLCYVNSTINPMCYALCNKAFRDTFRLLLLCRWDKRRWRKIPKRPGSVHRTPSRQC
M1 PAM: potentiates human M1 receptor response to acetylcholine. AID 588819. CHO-K1 hM1, Fluo-8 calcium fluorescence, ACh EC20; 0% = ACh EC20, 100% = maximal ACh. actives 0.088% (n = 360,000). activation, % at 3 µM; in the data active = activation above about 19%, passing the limit was not always enough
M4 antag: blocks acetylcholine activation of human M4 receptor | P08173 | CHO-hM4 cells, ACh EC80, Fluo-8 calcium fluorescence | inhibition, % at 3 µM | actives 0.73% (n = 360,000);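 active = inhibition above its plate's cutoff, the mean inhibition of sample wells plus 3 SD, cut at about 27% in these data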
M1 ag: agonists of human M1 muscarinic receptor | CHO-K1 hM1, Fluo-8 calcium fluorescence, agonist mode; 0% DMSO, 100% acetylcholine EC100 | activation, % at 3 µM | actives 0.33% (n = 360,000) | AID 588814;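 active = activation above the run's mean compound activation plus 3 SD, cut at about 16% in these data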;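 also: peak over basal fluorescence ratio within a 140 s kinetic read after compound addition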
M4 ag: CHRM4 agonism in calcium assay. P08173. CHO-K1 hM4/Gqi5, Fluo-8 calcium fluorescence; vehicle 0%, full acetylcholine response 100%. activation, % at 3 µM. actives 0.14% (n = 360,000). AID 624127;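 active = activation above the run mean over all test wells plus 3 SD, cut at about 32% in these data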;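 also: peak over basal fluorescence ratio per well then scaled between controls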
Of the large screens only hits and unclear results are named; the others gave an inactive call; ! = not active in a repeat. Sampled rows, rich in hits. Any-hit rate of the full collection: about 2.2%.

Cc1cc(Cl)c(OCCOCCN2CCC(C)CC2)c(Br)c1	M1 antag 55
O=C(Nc1ccccc1N1CCOCC1)c1cc(-c2ccco2)nc2ccccc12	M1 antag 38, M4 antag 35
CCn1c(SCC(=O)NNC(=O)c2ccc(C)cc2)nnc1C1CC1	none
COc1ccc(C[C@H]2CN3C(=NC[C@@H]3Cc3ccc(O)cc3)N2C[C@H](C)NC(=O)CCC2CCCCC2)cc1	none
CCOC(=O)c1[nH]c(C)c(C(=O)N2CCN(c3ccc(OC)cc3)CC2)c1C	none
COc1ccc(/C=C/C(=O)NCC(=O)N/N=C(/CCC(=O)O)c2ccccc2)cc1	M4 antag 30
Cc1cc(Br)ccc1OCCCCN1CCC(C)CC1	M1 antag 53
CCOC(=O)C1CCCN(C(=O)CSc2nc(C)cc(C)n2)C1 (stereo not given)	M1 ag 38.4
O=C1NC(=S)NC1=Cc1ccccc1O	M1 ag 19, M4 ag 134
CCOc1ccc(S(=O)(=O)N(C)CC(=O)NC2CC2)cc1	none
COc1ccc(NC(=O)C2CCCN(CCCc3ccccc3)C2)cc1OCC(C)C (stereo not given)	M4 antag 28.5
CCN(CC)C(=O)c1cccc(-c2csc(C(C)(O)c3ccc(OC)cc3)n2)c1 (stereo not given)	M1 antag 46
COc1ccc(C(CNc2nc(-c3cccnc3)nc3ccccc23)N(C)C)cc1 (stereo not given)	M1 antag 33
Cc1cc(NC(=O)COC(=O)C2CC(=O)N(c3ccc(C)c(Cl)c3)C2)no1 (stereo not given)	none
Cc1c(Cl)cccc1NC(=O)CNC(=O)c1ccc2c(c1)OCCO2	CHRM4 PAM 22
COc1ccc(NC(=O)c2cc(Br)ccc2Cl)c([N+](=O)[O-])c1	none
COc1ccc(-c2cn(-c3ccc(Br)cc3)c3[n+]2CCS3)cc1	M1 antag 44
Cc1cccc(OCCCCCn2ccnc2)c1	M1 ag 17
CN1CCc2c(c3ccccc3n2Cc2ccccc2)C1	M1 antag 65.9!, M4 antag 56.9
C=CC[N+]1(CC#CCOC(c2ccccc2)c2ccccc2)CCOCC1	M1 antag 49
CCc1ccc(-c2cc(C)no2)cc1S(=O)(=O)NCCCN1CCN(c2ccccc2)CC1	M4 antag 31.3
COc1ccc(/C=C/C(=O)NC(=S)NNC(=O)c2cccs2)cc1	M1 ag 21
CC1(C)CCN2CCC(C)(C)c3c(O)ccc1c32	M1 ag 23
CCC[C@@H](CN1CCC[C@H]1CN1C(N)=NC[C@H]1C(C)C)N1C[C@@H]([C@H](C)CC)N(CCCC2CCCC2)C1=N	none
O=C(C1=NOC2(C1)C(=O)Nc1ccccc12)N1CCCC1 (stereo not given)	none (no result: M1 antag, M1 PAM, M1 ag)
O=C(CSc1n[nH]c(-c2ccccc2)n1)N1CCOCC1	none
O=C(c1ccc(C#CC2(O)CCCCC2)cc1)N1CCN(C(c2ccccc2)c2ccccc2)CC1	M4 antag 35
CCOC(=O)C1CCN(C(=O)c2cc3c(OC)c(OC)c(OC)cc3[nH]2)CC1	none
O=C(COc1ccc(Cl)cc1Br)NNC(=O)C(=O)N1CCCCC1	none
O=S(=O)(c1cccc(-c2n[nH]c(=S)o2)c1)N1CCOCC1	none
O=C1Nc2ccccc2/C1=N\N=C\C1=C(N2CCOCC2)C(=C\c2ccccc2)/CC1	M1 antag 30.2
C[C@@]12C(=O)Nc3ccc(F)cc3C(=O)N1[C@H]1c3ccccc3OC[C@@H]1[C@@H]2c1ccccc1	M1 antag 89.1, M4 antag 89.1
C=CCNC(=O)c1ccc(CN2CCC(Cc3ccccc3)CC2)cc1	M1 antag 74, M4 antag 28
Cc1nc2c(c(=O)c3ccccc3n2C)c(=O)n1C1CCCCCC1	none
O=C(NCc1cccnc1)Nc1cc(Cl)cc(Cl)c1	none
S=C(Nc1ccc2c(c1)OCO2)Nc1ccccc1Cl	none
COc1ccc(CCNc2ncnc3sccc23)cc1OC	M1 antag 39.7, M4 antag 40.3
CCOc1ccc(N2CC(O)(c3cccs3)[N+]3=C2CCCC3)cc1 (stereo not given)	M1 antag 41.0
Nc1cccc(C(=O)Nc2ccc(N)cc2Cl)c1	none
O=C(NNC(=O)c1ccc(Oc2cc(Cl)cc(Cl)c2)o1)c1ccccc1	none
O=C(N/N=C/c1ccc(Sc2ccccn2)o1)c1cccc([N+](=O)[O-])c1	none
Cc1ccc(C(=O)NNC(=S)NC(=O)c2ccc(Cl)cc2Cl)cc1	M1 antag 46, M4 antag 36, M1 ag 105, M4 ag 160
Cc1c(C(C)C)c(=O)n(-c2ccc(S(=O)(=O)NC3CCCCC3)cc2)n1C	none
COc1ccc(C(NC(=O)c2ccc(F)cc2)c2ccccc2)cc1 (stereo not given)	none
CCC(=O)NC(C)C(c1cccs1)N1CCOCC1 (stereo not given)	none
CC(C)OCCCN(C)C1CCN(S(=O)(=O)c2ccc(-c3cc(C(F)(F)F)no3)s2)CC1	M4 antag 53
Cn1c(-c2ccccc2)cnc1NCc1ccc(F)cc1	none
O=c1[nH]c(C2CCN(S(=O)(=O)c3ccc4c(c3)OCCO4)CC2)nc2c1nnn2Cc1ccccc1	M4 antag 90.3
Cc1oc2c(C)c(O)ccc2c(=O)c1N1C(=O)c2ccccc2C1=O	none
COc1ccc(Cn2ccc(=O)c(Cc3c(Cl)cccc3Cl)c2C)cc1	none
CCN1C(=O)S/C(=C/c2ccc(Sc3nc4ccccc4[nH]3)o2)C1=O	M1 antag 30.7
Cn1c(-c2ccc3c(c2)OCO3)cnc1NCc1cccc(O)c1	M1 antag 29
Cc1cccc(OCCn2ccnc2)c1	none
O=C(CCCc1c[nH]c2ccccc12)NCCc1c[nH]c2ccccc12	none
Cc1cc(C)nc(NS(=O)(=O)c2ccc(NC(=O)C3(c4ccc([N+](=O)[O-])cc4)CCCC3)cc2)n1	M1 ag 24
COC(=O)c1cn[nH]c1NC(=S)Nc1ccccc1C	none
COc1ccc(CCn2c(C)nc3c(c(=O)c4ccccc4n3C)c2=O)cc1	none
Cc1ccc(-n2c(SCC(N)=O)nnc2-c2ccc(S(=O)(=O)N3CCCCC3)cc2)c(C)c1	M1 antag 91, M4 antag 99
Cc1ccc(C(=O)N2CCC3(CC2)NCCc2[nH]cnc23)cc1C	CHRM4 PAM 16.6
